GLP1R ag = qHTS of GLP-1 Receptor Agonists | HEK293 GLP-1R CRE-luciferase, luminescence, 4-6 h; cells express a hypersensitive GLP-1R form | Potency, µM (doses to about 45.6 µM), inactives show at the highest dose activation, actives largely listed as activators | 0.007% of 380,000 active; note: % of control where 0% means no effect
Target sequence (P43220 whole entry, looked up): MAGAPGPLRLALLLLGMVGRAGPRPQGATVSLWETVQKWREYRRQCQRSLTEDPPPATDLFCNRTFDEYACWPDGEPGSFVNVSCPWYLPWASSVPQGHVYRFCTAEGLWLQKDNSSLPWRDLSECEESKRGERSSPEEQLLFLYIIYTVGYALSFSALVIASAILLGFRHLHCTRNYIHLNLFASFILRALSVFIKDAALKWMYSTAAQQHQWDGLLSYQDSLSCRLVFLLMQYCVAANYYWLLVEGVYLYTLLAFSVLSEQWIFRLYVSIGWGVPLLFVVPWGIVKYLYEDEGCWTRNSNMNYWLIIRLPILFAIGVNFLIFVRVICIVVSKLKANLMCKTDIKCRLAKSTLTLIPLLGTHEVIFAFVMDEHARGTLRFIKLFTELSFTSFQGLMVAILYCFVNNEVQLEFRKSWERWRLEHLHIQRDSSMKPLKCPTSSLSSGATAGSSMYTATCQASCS
PTHR1 agonist = qHTS for PTHR1 Agonists: Primary Screen; Potency, µM (highest dose often 115 µM), for the others: at the highest dose activation, most hits filed as activators; 0.075% of 410,000 active; HEK293 GP2 PTHR1 cells, GloSensor cAMP luminescence, 1 h; Parathyroid hormone/parathyroid hormone-related peptide receptor (Homo sapiens), Q03431; note: nearly all actives have a fitted effect of over 55% in size
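HEK-293-derived GP2 cells expressing PTHR1 and a GloSensor cAMP reporter, 3,000/well, plated overnight, given luciferin plus IBMX (each 0.5 mM as added) for 1 h at 37 °C, then compound for 1 h at 37 °C. Luminescence was read after 15 min at room temperature.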
HEK293 tox = qHTS of GLP-1 Receptor Inverse Agonists: Cytotox Screen; HEK293 cAMP-luciferase reporter cells, luminescence, 24 h; Potency, µM (top dose mostly 38.3 µM), inactives show at the top dose activity change, negative = inhibition, hits mostly inhibitors; 0.13% of 410,000 active; AID 624418, 2012;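 note: loss of luciferase light is scored as toxicity; % is set by controls: 0 for no effect and ±100 for the full control effect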
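Here, cytotoxicity is scored as loss of luminescence. The MLSMR collection was tested on cells seeded in medium containing 10% Nu serum, with a 24 hr compound exposure preceded by 12 hours of culture.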
GLP1R inv ag = qHTS of GLP-1 Receptor Inverse Agonists (Inhibition Mode); 1.6% of 410,000 active; Glucagon-like peptide 1 receptor (Homo sapiens), P43220; HEK293 GLP-1R CRE-luciferase, luminescence, 24 h; GLP-1R form is constitutively active; Potency, µM (titrated, usually from 38.3 µM), inactives show at the highest dose activity change, negative = inhibition, usual class: inhibitors; AID 624417, 2012; note: % is set by controls: 0 for no effect and ±100 for the full control effect; nearly all actives have a fitted effect of over 55% in size
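Luminescence readout: a drop in cAMP-driven luciferase signal flags inverse agonism at a constitutively active GLP-1R stably expressed in HEK293. Compound exposure lasted 24 hr at 37 deg C, 5% CO2.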
* marks the source's active call; other numbers are inactive results; i = inactive; ? = inconclusive; · = no result given; [ ] = dose if it differs, or a comment. Shown are actives, neighbours in structure and some others; about 1.7% of the full set was active somewhere. Calls come from the whole dose curve; as a rule, active = well fitted curve in the direction sought with a large enough effect; inconclusive = small, poorly fitted or top-dose-only effect, or another doubt; inactive = no such curve, though single readings can be large; an effect the other way counts as inactive or inconclusive. Potency is the fitted concentration of half-maximal effect.

SMILES	GLP1R ag	PTHR1 agonist	HEK293 tox	GLP1R inv ag
C[C@]12CCC3C(CCC4=C(Cl)C(=O)CC[C@@]43C)C1CCC2O (some centres not stated)	21%	·	·	·
CC(C)(C)c1csc(NC(=O)Nc2ccccc2)n1	29%	-93%	6%	10µM*
Cc1ccc(C(=O)NCCSC2CCCCC2)cc1S(=O)(=O)Nc1ccccc1	-3%	-3%[57.5 µM]	?	11µM*
COc1cccc(CN2CCN(C(=O)COc3ccc4ccccc4c3)CC2)c1	-2%	-20%[57.5 µM]	-17%	11µM*
COc1cc(CNCCO)cc(Cl)c1OCc1ccc(Cl)cc1Cl	6%	i	?	?
CCCCn1c(=N)n(CC(O)COc2ccccc2)c2ccccc21 (configuration not stated)	2%	-14%	?	8.9µM*
CC12CCC3c4ccc(OC(=O)N(CCCl)CCCl)cc4CCC3C1CCC2O (configuration not stated)	-2%	-39%	?	10µM*
COC(=O)C1(C(=O)OC)C[C@H](c2ccc(OC)cc2)N(Cc2ccccc2OC)[C@@H]1c1cccs1	·	-14%	1%	10µM*
CC1CCC(C(C)C)C(OC(=O)c2ccccc2N)C1 (configuration not stated)	-1%	·	·	·
CCCN(CCC)c1nc(NC2CCN(C(=O)OCC)CC2)nc(OC)n1	8%	-28%	?	2.8µM*
O=Cc1cn(Cc2cccc([N+](=O)[O-])c2)c2ccccc12	-5%	-23%	-39%	?
O=c1[nH]c(=O)n(C2CCCCCC2)c(O)c1C=NCc1ccc(F)cc1	-3%	-10%[57.5 µM]	-19%	10µM*
